Experimental data published in PubChem BioAssay (EPA / NIEHS).
Results filed as inconclusive are left out. The source made the active and inactive calls. The calls were made as follows, unless noted: active = hit-call score of the fitted dose curve at least 0.9, where 1 is the maximum; inactive = score below 0.9.

Key:
[1] = target: CCAAT/enhancer-binding protein beta (Homo sapiens) (UniProt P17676); test: ATG_C_EBP_CIS: Attagene CIS-FACTORIAL HepG2 Assay for human CCAAT/Enhancer Binding Protein (C/EBP) beta (AID 2282927); conditions: HepG2 Attagene cis-factorial transcription factor reporter; actives raise or lower the signal
Summary of the method: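 Changes in reporter mRNA, rather than exogenous chimeric receptor activity, reflect native C/EBP signalling in transfected HepG2 cells dosed for 24 h; transcripts are detected by RT-PCR and capillary electrophoresis.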

[2] = target: Transcription factor E2F1 (Homo sapiens) (UniProt Q01094); test: ATG_E2F_CIS: Attagene CIS-FACTORIAL HepG2 Assay for human E2F Transcription Factor 1 (AID 2282935); conditions: HepG2 Attagene cis-reporter, E2F reporter RNA transcripts; actives raise or lower the signal
Summary of the method: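 Fluorescent RT-PCR products, digested with HpaI for 2 h at 37 C, are separated by capillary electrophoresis. Source RNA comes from transfected HepG2 cultures treated for 24 h.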

[3] = ATG_GATA_CIS: Attagene CIS-FACTORIAL HepG2 Assay for human GATA Binding Protein (AID 2282944); conditions: HepG2 GATA cis-element reporter, Attagene multiplex mRNA; actives raise or lower the signal
Summary of the method: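 Transient MRTU transfection, HepG2, 24 h compound exposure. Total RNA → oligo(dT) RT → PCR → 6-FAM primer extension → HpaI cut → CE. Bidirectional fit vs DMSO.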

[4] = target: Hypoxia-inducible factor 1-alpha (Homo sapiens) (UniProt Q16665); test: ATG_HIF1a_CIS: Attagene CIS-FACTORIAL HepG2 Assay for human Hypoxia Inducible Factor 1 (HIF1A) (AID 2282951); conditions: HepG2 Attagene cis-factorial HIF1a reporter transcription; actives raise or lower the signal
Summary of the method: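 Cis-element reporter constructs were transiently transfected into HepG2 cells, which were treated for 24 h; reporter RNA was reverse-transcribed, amplified, labelled and resolved by capillary electrophoresis.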

[5] = target: Hepatocyte nuclear factor 6 (Homo sapiens) (UniProt Q9UBC0); test: ATG_HNF6_CIS: Attagene CIS-FACTORIAL HepG2 Assay for human Hepatocyte Nuclear Factor 6 (HNF6) (AID 2282952); conditions: HepG2 Attagene cis-factorial HNF6 reporter transcription; actives raise or lower the signal
Summary of the method: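 Readout: fluorescent reporter-transcript fragments resolved by capillary electrophoresis after RT-PCR, reflecting endogenous factor activity in transfected HepG2. Exposure 24 h. Gain or loss of signal fitted bidirectionally against DMSO.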

[6] = target: Heat shock factor protein 1 (Homo sapiens) (UniProt Q00613); test: ATG_HSE_CIS: Attagene CIS-FACTORIAL HepG2 Assay for human Heat Shock Transcription Factor 1 (HSE) (AID 2282953); conditions: HepG2 HSE cis-reporter, Attagene RNA transcription; actives raise or lower the signal
Summary of the method: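 HepG2, transient MRTU transfection, cis-promoter reporters (endogenous TF activity). 24 h compound. RNA → oligo(dT) RT → PCR → 6-FAM primer extension → HpaI cut → CE. Bidirectional fit vs DMSO.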

[7] = ATG_PXRE_CIS: Attagene CIS-FACTORIAL HepG2 Assay for human Pregnane X Receptor Element (PXRE) (AID 2282957); conditions: HepG2 Attagene CIS-FACTORIAL PXRE reporter, mRNA; actives raise or lower the signal
Summary of the method: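 Read-out: fluorescence of reporter-specific RT-PCR products resolved by capillary electrophoresis, fitted bidirectionally relative to DMSO. Human HepG2 liver cells carried transfected cis-promoter reporter units and were exposed to chemicals for 24 h.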

[8] = ATG_Sox_CIS: Attagene CIS-FACTORIAL HepG2 Assay for human SRY-box transcription factor (SOX) (AID 2282960); conditions: HepG2 Attagene cis-factorial SOX reporter, mRNA; actives raise or lower the signal
Summary of the method: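 Fluorescence-labelled cDNA fragments from reporter transcripts, sized by CE, give the signal. Cells: HepG2, transiently transfected with cis-regulated reporter units. Exposure 24 h; DMSO negative control; bidirectional curve fitting.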

[9] = target: Signal transducer and activator of transcription 3 (Homo sapiens) (UniProt P40763); test: ATG_STAT3_CIS: Attagene CIS-FACTORIAL HepG2 Assay for human Signal Transducer and Activator of Transcription 3 (STAT3) (AID 2282963); conditions: HepG2, Attagene cis-factorial STAT3 reporter transcription; actives raise or lower the signal
Summary of the method: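 Cis-factorial format: endogenous transcription factors in HepG2 drive transfected reporter units. After 24 h treatment, reporter RNA was reverse-transcribed, amplified, FAM-labelled and HpaI-digested before CE analysis; activity scored in both directions against DMSO.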

[10] = ATG_TAL_CIS: Attagene CIS-FACTORIAL HepG2 Assay for human TAL Basal Promoter (AID 2282966); conditions: HepG2 Attagene cis-factorial TAL promoter reporter; actives raise or lower the signal;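 also: background control endpoint measuring basal TAL promoter reporter mRNA not a specific factor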
Summary of the method: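 HepG2, transient MRTU transfection, 24 h compound exposure; RNA → oligo(dT) RT → PCR → 6-FAM primer extension → HpaI digest → CE fluorescence. Bidirectional curve fit vs DMSO. Background-control readout.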

[11] = ATG_VDRE_CIS: Attagene CIS-FACTORIAL HepG2 Assay for human Vitamin D Receptor Element (VDRE) (AID 2282968); conditions: HepG2 VDRE cis-reporter transcription, actives raise or lower the signal
Summary of the method: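 Measures endogenous factor activity through cis-element-driven reporter transcripts in transiently transfected HepG2. Cells are treated 24 h; reporter mRNA is quantified by RT-PCR and capillary electrophoresis; fitting is bidirectional.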

[12] = target: X-box-binding protein 1 (Homo sapiens) (UniProt P17861); test: ATG_Xbp1_CIS: Attagene CIS-FACTORIAL HepG2 Assay for human X-box Binding Protein 1 (XBP1) (AID 2282972); conditions: HepG2 XBP1 cis-element reporter, Attagene multiplex; actives raise or lower the signal
Summary of the method: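 Reporter transcripts were quantified by RT-PCR with fluorescent primer extension and capillary electrophoresis after 24 h chemical exposure. Cells: transiently transfected HepG2 carrying cis-regulated reporter constructs; data fitted bidirectionally relative to DMSO.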

[13] = ATG_M_06_TRANS: Attagene TRANS-FACTORIAL HepG2 Assay for M06 Transcription Factor (Internal Marker) (AID 2282983; active = hit-call score of the fitted dose curve at least 0.9, where 1 is the maximum); conditions: HepG2 Attagene TRANS M06 internal marker reporter
Summary of the method: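 Read-out: fluorescent reporter cDNA fragments resolved by capillary electrophoresis after RT-PCR and HpaI cut. Source cells were HepG2 carrying transfected multi-reporter GAL4 constructs, dosed 24 h. Increase over DMSO control analysed.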

[14] = target: Transcriptional activator Myb (Homo sapiens) (UniProt P10242); test: ATG_Myb_CIS: Attagene CIS-FACTORIAL HepG2 Assay for human Myeloblastosis (Myb) Proto-Oncogene Transcription Factor (AID 2282986); conditions: HepG2 Attagene CIS-FACTORIAL Myb reporter transcription; actives raise or lower the signal
Summary of the method: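 Using HepG2 liver cells bearing transiently transfected cis-promoter reporter constructs, the assay measures induction or loss of reporter mRNA after 24 hours of dosing. Detection used fluorescently labeled RT-PCR products separated by capillary electrophoresis.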

[15] = ATG_NFI_CIS: Attagene CIS-FACTORIAL HepG2 Assay for human Nuclear Factor I (NFI) (AID 2282989); conditions: HepG2 cis-regulatory reporter, NFI response element transcription; actives raise or lower the signal
Summary of the method: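 Transient MRTU transfection of HepG2 → 24 h chemical dosing → total RNA, oligo(dT) RT → PCR, 6-FAM primer extension, HpaI cut → capillary electrophoresis. Endpoint fitted bidirectionally relative to DMSO.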

[16] = target: Myc proto-oncogene protein (Homo sapiens) (UniProt P01106); test: ATG_Myc_CIS: Attagene CIS-FACTORIAL HepG2 Assay for human Myelocytomatosis (Myc) Proto-Oncogene Transcription Factor (AID 2282990); conditions: HepG2, Attagene cis-reporter transcription factor activity; actives raise or lower the signal
Summary of the method: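 Cells of the HepG2 human liver line bear multiple cis-driven reporter transcription units. Reporter mRNA after 24 h exposure is reverse-transcribed, amplified, labelled and resolved by capillary electrophoresis, with gain- or loss-of-signal fitting relative to DMSO.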

[17] = ATG_NRF2_ARE_CIS: Attagene CIS-FACTORIAL HepG2 Assay for human Nuclear Factor Erythroid 2 Related Factor 2 (NFR2) response to Antioxidant Response Elements (ARE) (AID 2282992); conditions: HepG2 Attagene ARE/NRF2 reporter, transcription factor activity; actives raise or lower the signal
Summary of the method: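 Endogenous transcription factor activity read out as reporter transcript levels (RT-PCR plus capillary electrophoresis, fluorescence) in transiently transfected HepG2 cells. Measured at 24 h after dosing; gain or loss of signal fitted versus DMSO.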

[18] = target: Cellular tumor antigen p53 (Homo sapiens) (UniProt P04637); test: ATG_p53_CIS: Attagene CIS-FACTORIAL HepG2 Assay for human p53 Transcription Factor (AID 2282994); conditions: HepG2 p53 cis-element reporter, Attagene mRNA; actives raise or lower the signal
Summary of the method: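 Endogenous p53 activity read in transiently transfected HepG2 from a cis-element-driven reporter transcript after 24 h exposure. RNA reverse-transcribed, PCR-amplified, fluorescently labelled and sized by capillary electrophoresis; gain or loss fitted against DMSO baseline.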

[19] = target: Cellular tumor antigen p53 (Homo sapiens) (UniProt P04637); test: TOX21_p53_BLA_p2_ratio: Tox21 HCT-116 p53 Agonism Beta-lactamase Assay, Ratio, Phase 2 (AID 2283592; active = hit-call score of the fitted dose curve at least 0.9, where 1 is the maximum)
Summary of the method: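 Readout: blue/green (460/530 nm) FRET emission ratio after 2 h CCF4-AM loading at room temperature, excitation 405 nm. HCT116 p53 bla cells, 16 h compound exposure at 37C, 5% CO2; agonist direction fitted against DMSO baseline.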

[20] = target: Transcription factor Sp1 (Homo sapiens) (UniProt P08047); test: ATG_Sp1_CIS: Attagene CIS-FACTORIAL HepG2 Assay for human Specificity Protein 1 (Sp1) (AID 2282961); conditions: HepG2 Sp1 cis-reporter transcription, actives raise or lower the signal
Summary of the method: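 Chemicals are dosed onto HepG2 cells transfected with multiple cis-promoter reporter constructs, and after 24 h reporter RNA is reverse-transcribed, PCR-amplified and resolved by capillary electrophoresis for fluorescence quantitation; activity is scored up or down against DMSO.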

Measured: AC50

Chain of Cellular tumor antigen p53 (Homo sapiens) (P04637 whole entry, looked up): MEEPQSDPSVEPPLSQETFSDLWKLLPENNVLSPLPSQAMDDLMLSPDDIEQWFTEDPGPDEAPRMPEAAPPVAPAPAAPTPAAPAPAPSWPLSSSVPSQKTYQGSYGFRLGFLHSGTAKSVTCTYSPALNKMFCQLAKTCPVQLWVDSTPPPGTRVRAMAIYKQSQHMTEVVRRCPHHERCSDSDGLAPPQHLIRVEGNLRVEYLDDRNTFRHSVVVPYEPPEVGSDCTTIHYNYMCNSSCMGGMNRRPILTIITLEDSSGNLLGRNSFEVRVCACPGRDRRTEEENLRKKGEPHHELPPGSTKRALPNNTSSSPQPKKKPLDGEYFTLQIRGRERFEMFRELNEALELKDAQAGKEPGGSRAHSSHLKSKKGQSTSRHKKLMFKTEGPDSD
Chain of Transcription factor E2F1 (Homo sapiens) (Q01094 whole entry, looked up): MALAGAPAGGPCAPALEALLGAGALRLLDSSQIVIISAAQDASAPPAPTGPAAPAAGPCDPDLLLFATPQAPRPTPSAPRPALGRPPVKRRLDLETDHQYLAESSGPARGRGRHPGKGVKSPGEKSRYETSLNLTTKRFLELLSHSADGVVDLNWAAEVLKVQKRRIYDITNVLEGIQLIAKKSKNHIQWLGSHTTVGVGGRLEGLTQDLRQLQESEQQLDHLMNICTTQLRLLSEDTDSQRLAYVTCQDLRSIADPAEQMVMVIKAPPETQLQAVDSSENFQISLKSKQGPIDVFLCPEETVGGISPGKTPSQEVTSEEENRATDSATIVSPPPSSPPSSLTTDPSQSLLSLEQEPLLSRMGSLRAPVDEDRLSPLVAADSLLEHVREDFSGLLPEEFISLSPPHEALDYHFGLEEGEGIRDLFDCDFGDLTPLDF
Chain of CCAAT/enhancer-binding protein beta (Homo sapiens) (P17676 whole entry, looked up): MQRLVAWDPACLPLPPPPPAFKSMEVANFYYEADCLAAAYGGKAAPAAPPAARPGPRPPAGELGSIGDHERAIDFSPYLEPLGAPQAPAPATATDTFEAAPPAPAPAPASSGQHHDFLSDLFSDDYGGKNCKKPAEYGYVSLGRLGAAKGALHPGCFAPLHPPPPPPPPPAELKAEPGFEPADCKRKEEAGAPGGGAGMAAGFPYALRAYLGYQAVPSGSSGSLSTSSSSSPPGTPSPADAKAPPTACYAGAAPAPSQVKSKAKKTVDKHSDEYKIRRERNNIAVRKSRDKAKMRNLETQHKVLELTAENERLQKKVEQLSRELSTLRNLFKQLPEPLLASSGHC
Chain of Heat shock factor protein 1 (Homo sapiens) (Q00613 whole entry, looked up): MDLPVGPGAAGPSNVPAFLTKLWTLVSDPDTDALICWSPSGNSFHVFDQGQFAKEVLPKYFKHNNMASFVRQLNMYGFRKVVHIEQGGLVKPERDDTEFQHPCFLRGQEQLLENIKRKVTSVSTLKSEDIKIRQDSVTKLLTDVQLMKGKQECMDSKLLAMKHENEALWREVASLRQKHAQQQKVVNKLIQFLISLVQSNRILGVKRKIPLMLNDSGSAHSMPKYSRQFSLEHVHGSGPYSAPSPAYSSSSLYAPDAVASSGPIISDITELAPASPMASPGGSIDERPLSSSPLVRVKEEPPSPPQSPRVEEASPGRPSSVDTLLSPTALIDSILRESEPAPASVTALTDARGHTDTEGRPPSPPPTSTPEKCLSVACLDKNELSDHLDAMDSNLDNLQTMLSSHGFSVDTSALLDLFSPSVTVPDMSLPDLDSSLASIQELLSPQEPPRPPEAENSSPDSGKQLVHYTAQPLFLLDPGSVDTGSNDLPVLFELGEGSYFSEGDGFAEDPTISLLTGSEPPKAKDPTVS
Chain of Signal transducer and activator of transcription 3 (Homo sapiens) (P40763 whole entry, looked up): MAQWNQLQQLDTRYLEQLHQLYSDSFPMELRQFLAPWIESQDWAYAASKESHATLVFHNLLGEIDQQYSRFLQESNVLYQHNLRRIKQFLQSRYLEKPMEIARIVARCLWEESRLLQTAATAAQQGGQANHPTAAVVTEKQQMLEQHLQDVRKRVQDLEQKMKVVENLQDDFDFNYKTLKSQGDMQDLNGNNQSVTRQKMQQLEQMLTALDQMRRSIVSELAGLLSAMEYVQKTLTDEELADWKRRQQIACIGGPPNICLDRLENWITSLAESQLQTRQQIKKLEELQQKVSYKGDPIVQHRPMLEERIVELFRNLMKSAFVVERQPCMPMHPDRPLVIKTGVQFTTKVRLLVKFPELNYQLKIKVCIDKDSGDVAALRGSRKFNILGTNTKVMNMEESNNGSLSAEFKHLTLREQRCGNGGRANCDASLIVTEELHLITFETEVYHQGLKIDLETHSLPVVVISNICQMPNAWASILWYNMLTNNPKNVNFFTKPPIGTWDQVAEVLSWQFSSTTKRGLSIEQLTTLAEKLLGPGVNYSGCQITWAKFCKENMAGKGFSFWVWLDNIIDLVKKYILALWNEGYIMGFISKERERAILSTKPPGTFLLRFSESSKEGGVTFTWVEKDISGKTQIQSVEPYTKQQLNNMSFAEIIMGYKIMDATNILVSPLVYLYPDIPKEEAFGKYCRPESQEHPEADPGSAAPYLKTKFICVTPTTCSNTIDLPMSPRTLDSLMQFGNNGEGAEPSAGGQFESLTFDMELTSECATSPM
Chain of Hepatocyte nuclear factor 6 (Homo sapiens) (Q9UBC0 whole entry, looked up, the tested form may be a part): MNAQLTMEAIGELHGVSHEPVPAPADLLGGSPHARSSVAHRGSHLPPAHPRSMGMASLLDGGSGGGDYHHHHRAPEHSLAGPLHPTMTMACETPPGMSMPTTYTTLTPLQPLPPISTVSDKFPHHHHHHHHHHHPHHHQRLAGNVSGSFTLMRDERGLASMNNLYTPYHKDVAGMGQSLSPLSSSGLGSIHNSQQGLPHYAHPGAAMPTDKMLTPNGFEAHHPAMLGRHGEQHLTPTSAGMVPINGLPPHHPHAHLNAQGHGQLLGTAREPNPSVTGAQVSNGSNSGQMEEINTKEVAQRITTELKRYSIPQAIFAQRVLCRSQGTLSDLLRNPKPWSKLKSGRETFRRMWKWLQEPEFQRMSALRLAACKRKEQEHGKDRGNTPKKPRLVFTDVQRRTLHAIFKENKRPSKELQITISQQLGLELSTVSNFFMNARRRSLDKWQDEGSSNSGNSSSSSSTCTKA
Chain of Transcriptional activator Myb (Homo sapiens) (P10242 whole entry, looked up): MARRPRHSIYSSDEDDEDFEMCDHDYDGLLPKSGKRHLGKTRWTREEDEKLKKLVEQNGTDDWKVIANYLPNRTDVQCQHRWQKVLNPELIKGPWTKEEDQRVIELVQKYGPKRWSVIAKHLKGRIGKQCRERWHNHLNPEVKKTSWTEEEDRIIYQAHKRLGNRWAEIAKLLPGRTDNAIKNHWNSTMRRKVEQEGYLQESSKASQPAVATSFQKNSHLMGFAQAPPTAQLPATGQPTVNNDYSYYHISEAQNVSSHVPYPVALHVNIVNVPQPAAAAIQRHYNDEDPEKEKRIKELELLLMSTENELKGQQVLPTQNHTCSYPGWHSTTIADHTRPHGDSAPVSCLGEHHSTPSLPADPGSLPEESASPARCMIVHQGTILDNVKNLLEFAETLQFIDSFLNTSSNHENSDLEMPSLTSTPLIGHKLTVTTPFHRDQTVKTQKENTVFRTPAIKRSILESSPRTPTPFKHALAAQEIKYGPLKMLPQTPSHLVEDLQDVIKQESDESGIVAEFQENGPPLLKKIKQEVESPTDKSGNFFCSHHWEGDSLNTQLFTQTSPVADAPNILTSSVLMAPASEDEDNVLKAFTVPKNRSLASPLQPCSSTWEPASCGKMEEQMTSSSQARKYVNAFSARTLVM
Chain of X-box-binding protein 1 (Homo sapiens) (P17861 whole entry, looked up): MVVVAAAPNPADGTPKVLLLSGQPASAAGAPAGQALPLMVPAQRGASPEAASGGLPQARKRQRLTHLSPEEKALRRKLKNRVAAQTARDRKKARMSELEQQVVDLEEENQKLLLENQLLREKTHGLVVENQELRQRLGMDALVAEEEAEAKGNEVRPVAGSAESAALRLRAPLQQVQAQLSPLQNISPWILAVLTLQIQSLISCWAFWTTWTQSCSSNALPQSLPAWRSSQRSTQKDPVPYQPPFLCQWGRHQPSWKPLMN
Chain of Hypoxia-inducible factor 1-alpha (Homo sapiens) (Q16665 whole entry, looked up): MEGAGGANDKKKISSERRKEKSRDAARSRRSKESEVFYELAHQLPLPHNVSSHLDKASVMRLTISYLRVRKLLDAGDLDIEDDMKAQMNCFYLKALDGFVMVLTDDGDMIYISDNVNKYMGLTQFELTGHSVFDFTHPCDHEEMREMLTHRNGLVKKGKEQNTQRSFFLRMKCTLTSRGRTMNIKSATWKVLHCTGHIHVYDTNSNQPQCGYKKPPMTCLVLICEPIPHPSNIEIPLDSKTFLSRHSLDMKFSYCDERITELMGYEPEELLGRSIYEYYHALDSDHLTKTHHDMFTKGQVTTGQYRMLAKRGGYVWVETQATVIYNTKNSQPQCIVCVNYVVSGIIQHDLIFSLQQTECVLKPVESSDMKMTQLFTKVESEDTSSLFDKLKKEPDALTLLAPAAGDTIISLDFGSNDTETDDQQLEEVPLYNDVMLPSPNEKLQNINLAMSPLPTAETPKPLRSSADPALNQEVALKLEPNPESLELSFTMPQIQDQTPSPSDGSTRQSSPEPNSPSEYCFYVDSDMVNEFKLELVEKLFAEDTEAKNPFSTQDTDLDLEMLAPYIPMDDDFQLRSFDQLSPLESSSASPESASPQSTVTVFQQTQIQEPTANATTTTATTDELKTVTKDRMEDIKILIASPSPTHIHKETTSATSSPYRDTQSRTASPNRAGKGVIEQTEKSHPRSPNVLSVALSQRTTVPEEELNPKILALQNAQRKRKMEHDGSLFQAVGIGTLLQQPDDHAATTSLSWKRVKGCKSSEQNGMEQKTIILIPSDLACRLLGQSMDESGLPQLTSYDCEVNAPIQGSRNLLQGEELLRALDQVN

CCO[Si](OCC)(OCC)c1ccccc1
active: [7] 50.9 µM
inactive: [1] | [2] | [3] | [4] | [5] | [6] | [8] | [9] | [10] | [11] | [12] | [13] | [14] | [15] | [16] | [17] | [18]

COc1c2occc2cc2ccc(=O)oc12
active: [1] 63.8 µM | [7] 27.3 µM | [11] 53.7 µM
inactive: [3] | [8] | [10] | [12] | [13] | [14] | [18] | [19]

O=C(O)c1nc(Cl)c(Cl)c(Cl)c1Cl
active: [7] 73 µM | [17] 15.3 µM
inactive: [1] | [3] | [4] | [5] | [6] | [8] | [9] | [10] | [11] | [12] | [13] | [14] | [15]

Cc1cc(C)c(S(=O)(=O)O)cc1N=Nc1cc(S(=O)(=O)O)c2ccccc2c1O
active: [17] 72.2 µM
inactive: [1] | [2] | [3] | [4] | [5] | [6] | [7] | [8] | [20] | [9] | [10] | [11] | [12] | [13] | [14] | [15] | [18] | [19]

CCCCCCCCCC/C=C/C1CC(=O)OC1=O (stereo not given)
active: [17] 79.8 µM
inactive: [1] | [2] | [3] | [4] | [5] | [6] | [9] | [10] | [11] | [12] | [13] | [14] | [15] | [16] | [18] | [19]
